The values below come from the supplement of paper PMC10338343.

In assay [1] the test system is MILI (PIWIL2) piRISC loaded with piRNA #1 (26 nt). Briefly: pre-steady-state target cleavage rate (min^-1); guide: piRNA #1 5'p-UGAGGUAGUAGGUUGUAUAGUAUCCA; higher = faster piRNA-guided slicing of the target. To be noted: auxiliary factor: 500 nM mouse GTSF1. Summed up: (§1)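 With or without 500 nM GTSF1 partner protein, 1 nM active affinity-purified piRISC carrying one synthetic guide was mixed with 0.1 nM transcribed, DNA-blocked target RNA library in HEPES–potassium acetate buffer at 33 °C for 0–8 or 0–960 min. Uncleaved targets were sequenced and normalised to depth and to weakly complementary targets, three trials were pooled, and k3 was capped at 0.0001 min^-1. The pre-steady-state cleavage rate came from a burst-and-steady-state fit.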

Assay [2] relates to EfPiwi piRISC loaded with piRNA #1 (26 nt). Briefly: pre-steady-state target cleavage rate (min^-1); auxiliary factor: 500 nM Ephydatia muelleri Gtsf1; guide: piRNA #1 5'p-UGAGGUAGUAGGUUGUAUAGUAUCCA; MIWI and MILI are mouse PIWI proteins and EfPiwi is from a freshwater sponge; tags in brackets are library labels; higher = faster piRNA-guided slicing of the target. In outline: as §1

± gives the standard deviation.

Regarding GGAGACCAUACUCUACAACCUACUACCUCA, the entries for the “pre-steady-state target cleavage rate” value in assay [1] and in assay [2] were 0.161 ± 0.018 and 0.00922 ± 0.0037, respectively.

GGAGUCGAUACUAUACAACCUACUACGUCA: the “pre-steady-state target cleavage rate” value came to 0.0797 ± 0.0078 in assay [1] and 0.00643 ± 0.0028 in assay [2].

For GGAGACCUUACUAUCACAACCUACUACCUCA, the “pre-steady-state target cleavage rate” value in assay [1] was 0.143 ± 0.016; in assay [2] it was 0.00983 ± 0.0039.

On to GGAGUGGAUACUAUACAACCUACUACCACA, for which the “pre-steady-state target cleavage rate” value was 0.113 ± 0.0097 in assay [1] and 0.00561 ± 0.0019 in assay [2].

With GGAGUGGAUACAAUACAACCUACUAGCUCA, the results for the “pre-steady-state target cleavage rate” value in assay [1] and in assay [2] were 0.0614 ± 0.0087 and 0.00216 ± 0.0014, respectively.

GGAGAGGAUACAUACAACCUACUACCUCA: the entries for the “pre-steady-state target cleavage rate” value in assay [1] and in assay [2] were 0.137 ± 0.016 and 0.0103 ± 0.005, respectively.

On to GGAGUGGAUACUAUACAACCUACUGCCUCA, for which the “pre-steady-state target cleavage rate” value in assay [1] amounted to 0.102 ± 0.0082; in assay [2], 0.00835 ± 0.0028.

For the sequence GGAGACCUAACUAAACAACCUACUACCUCA, the “pre-steady-state target cleavage rate” value in assay [1] was 0.0743 ± 0.017; in assay [2] it was 0.00631 ± 0.0031.

For GGAGACCAAACAAUACAACCUACUACCUCA, the “pre-steady-state target cleavage rate” value in assay [1] was found to be 0.0678 ± 0.024; in assay [2], 0.00594 ± 0.0054.

GGAGAGGAUACUAUACAACCUACAACCUCA: the “pre-steady-state target cleavage rate” value in assay [1] was determined as 0.111 ± 0.015; in assay [2], 0.00428 ± 0.0019.

Consider GGAGACGAUACUAUACAUCCUACUACCUCA, for which the “pre-steady-state target cleavage rate” value in assay [1] was found to be 0.289 ± 0.024; in assay [2], 0.00772 ± 0.0032.

In the case of GGAGUGGAUACUCAUACAACCUACUACCUCA, the “pre-steady-state target cleavage rate” value in assay [1] worked out at 0.161 ± 0.012; in assay [2], 0.0153 ± 0.0069.

In the case of GGAGUGGAUACUAUACAAGCUACAACCUCA, the “pre-steady-state target cleavage rate” value came out at 0.142 ± 0.014 in assay [1] and 0.00371 ± 0.0018 in assay [2].

Regarding GGAGACCUUACUGAUACAACCUACUACCUCA, the results for the “pre-steady-state target cleavage rate” value in assay [1] and in assay [2] were 0.0968 ± 0.011 and 0.0403 ± 0.016, respectively.

Consider GGAGACGAUACUAUACAACCUACUACCCA, for which the “pre-steady-state target cleavage rate” value in assay [1] was determined as 0.107 ± 0.024; in assay [2], 0.00543 ± 0.0019.

Regarding GGAGUGGAUACUAUACAACGUACUACCUGA, the “pre-steady-state target cleavage rate” value in assay [1] was determined as 0.0131 ± 0.0034; in assay [2] it was 0.00457 ± 0.0015.

On to GGAGACCUAACUAUACAUCCUACUACCUCA, for which the “pre-steady-state target cleavage rate” value turned out to be 0.239 ± 0.028 in assay [1] and 0.00745 ± 0.0028 in assay [2].

GGAGAGGAUACUAUACAACCCACUACCUCA: the figures for the “pre-steady-state target cleavage rate” value in assay [1] and in assay [2] were 0.0214 ± 0.0051 and 0.00601 ± 0.0024, respectively.

On to GGAGUGGAUCCUAUACAACCUACUACCUCA, for which the “pre-steady-state target cleavage rate” value in assay [1] is 0.156 ± 0.027; in assay [2], 0.111 ± 0.058.

For GGAGACCUUACUAUACAACCUACUAUCUCA, the results for the “pre-steady-state target cleavage rate” value in assay [1] and in assay [2] were 0.0879 ± 0.0097 and 0.00831 ± 0.0039, respectively.

Turning to GGAGACGAUAACUAUACAACCUACUACCUCA, the entries for the “pre-steady-state target cleavage rate” value in assay [1] and in assay [2] were 0.116 ± 0.0099 and 0.0617 ± 0.023, respectively.

In the case of GGAGACCUAACUAUACAACCCACUACCUCA, the “pre-steady-state target cleavage rate” value was 0.0098 ± 0.0041 in assay [1] and 0.00404 ± 0.0036 in assay [2].

With GGAGACCUUACUAUGCAACCUACUACCUCA, the “pre-steady-state target cleavage rate” value in assay [1] is 0.158 ± 0.011; in assay [2], 0.0061 ± 0.0032.

Consider GGAGACGAUACUAUACAACGUACUUCCUCA, for which the results for the “pre-steady-state target cleavage rate” value in assay [1] and in assay [2] were 0.0234 ± 0.0059 and 0.00359 ± 0.0013, respectively.

Take GGAGAGGAUACUAAUACAACCUACUACCUCA: the “pre-steady-state target cleavage rate” value in assay [1] was determined as 0.147 ± 0.011; in assay [2], 0.128 ± 0.048.

For the sequence GGAGACCUUAGAAUACAACCUACUACCUCA, the “pre-steady-state target cleavage rate” value in assay [1] amounted to 0.011 ± 0.004; in assay [2] it was 0.00613 ± 0.0038.

Consider GGAGUGGAUACUAUACAACCUACUAACCUCA, for which the “pre-steady-state target cleavage rate” value in assay [1] amounted to 0.133 ± 0.014; in assay [2], 0.00634 ± 0.0027.

On to GGAGACGUUACUAUACAACCUACUACCACA, for which the “pre-steady-state target cleavage rate” value in assay [1] stood at 0.191 ± 0.016; in assay [2], 0.00242 ± 0.0022.

On to GGAGUGGAUACUAUACAACCUACUACCUGCA, for which the “pre-steady-state target cleavage rate” value turned out to be 0.109 ± 0.012 in assay [1] and 0.00841 ± 0.0028 in assay [2].

As to GGAGACGAUACUAAACAACCUACUACGUCA, the results for the “pre-steady-state target cleavage rate” value in assay [1] and in assay [2] were 0.0907 ± 0.012 and 0.00304 ± 0.003, respectively.

Regarding GGAGUGGAUACUAUAGAACCUACUAGCUCA, the “pre-steady-state target cleavage rate” value in assay [1] was 0.00733 ± 0.0025; in assay [2], 0.00232 ± 0.0015.

On to GGAGACGAUACUAUAGAACCUACUAGCUCA, for which the “pre-steady-state target cleavage rate” value in assay [1] was 0.0159 ± 0.0077; in assay [2] it was 0.00419 ± 0.0018.

For GGAGAGGAAACUUUACAACCUACUACCUCA, the entries for the “pre-steady-state target cleavage rate” value in assay [1] and in assay [2] were 0.224 ± 0.031 and 0.0107 ± 0.0049, respectively.

Take GGAGACGAUACUAUACUACCUACUACCUGA: the “pre-steady-state target cleavage rate” value in assay [1] stood at 0.167 ± 0.021; in assay [2] it was 0.00446 ± 0.0021.

For the sequence GGAGACCAUUCUAUACAACCUACUAGCUCA, the “pre-steady-state target cleavage rate” value in assay [1] was 0.0909 ± 0.015; in assay [2], 0.00323 ± 0.0026.

Regarding GGAGUGGAUACUAAACAAGCUACUACCUCA, the “pre-steady-state target cleavage rate” value in assay [1] amounted to 0.211 ± 0.013; in assay [2], 0.00401 ± 0.0019.

On to GGAGACGAUACUAUACAACCUACUACCGCA, for which the “pre-steady-state target cleavage rate” value in assay [1] stood at 0.161 ± 0.021; in assay [2], 0.00926 ± 0.0033.

For GGAGACCUUACUAUACAACCUACUAACCUCA, the “pre-steady-state target cleavage rate” value in assay [1] is 0.178 ± 0.018; in assay [2] it was 0.00393 ± 0.0038.

For GGAGUGGAUACUAUACAACCAACUAGCUCA, the “pre-steady-state target cleavage rate” value in assay [1] turned out to be 0.00229 ± 0.0021; in assay [2], 0.00337 ± 0.0015.

GGAGACGAUACUAUACAAACUACUACCUCA: the “pre-steady-state target cleavage rate” value came to 0.245 ± 0.015 in assay [1] and 0.00656 ± 0.0025 in assay [2].

Regarding “GGAGAGGAUACUAUACAACCUACUACCUCU [g2:g25:cont:t1U]”, the “pre-steady-state target cleavage rate” value came to 0.238 ± 0.025 in assay [1] and 1.56 ± 0.47 in assay [2].

GGAGACCAUACCAUACAACCUACUACCUCA: the “pre-steady-state target cleavage rate” value is 0.157 ± 0.027 in assay [1] and 0.107 ± 0.044 in assay [2].

For GGAGACCUAUCUAUACAACCUCCUACCUCA, the “pre-steady-state target cleavage rate” value in assay [1] was 0.0185 ± 0.0046; in assay [2], 0.00509 ± 0.0028.

As to GGAGAGGAUACUAUUCAACCUACUACCUCA, the “pre-steady-state target cleavage rate” value was determined as 0.178 ± 0.011 in assay [1] and 0.012 ± 0.0057 in assay [2].

As for GGAGACCAUACGAUACAACCUACUACCUCA, the “pre-steady-state target cleavage rate” value in assay [1] came out at 0.255 ± 0.028; in assay [2], 0.00769 ± 0.0035.

As to GGAGUCGAUACUAUACAACCUACUACCACA, the “pre-steady-state target cleavage rate” value in assay [1] was found to be 0.175 ± 0.014; in assay [2], 0.0037 ± 0.0015.

As for GGAGACCAUUGAAUACAACCUACUACCUCA, the “pre-steady-state target cleavage rate” value in assay [1] was determined as 0.0121 ± 0.0038; in assay [2], 0.00581 ± 0.0033.

On to GGAGACCAUACUAUACAACCUACUGCCUCA, for which the “pre-steady-state target cleavage rate” value came out at 0.139 ± 0.015 in assay [1] and 0.00606 ± 0.0025 in assay [2].

Regarding GGAGUCGAUACUAUACAACCUACUACCUGA, the “pre-steady-state target cleavage rate” value in assay [1] was found to be 0.0703 ± 0.011; in assay [2], 0.00547 ± 0.0021.

On to GGAGUGGUUACUAUACAUCCUACUACCUCA, for which the entries for the “pre-steady-state target cleavage rate” value in assay [1] and in assay [2] were 0.295 ± 0.014 and 0.00608 ± 0.0026, respectively.

Take “GGAGACCUAUGUAUACAACCUACUACCUCG [g2:g19:cont:t1G]”: the “pre-steady-state target cleavage rate” value in assay [1] turned out to be 0.0649 ± 0.0098; in assay [2], 0.00909 ± 0.0048.

Turning to “GGAGACCUUACUAUACAACCUACUACCUCC [g2:g22:cont:t1C]”, the “pre-steady-state target cleavage rate” value in assay [1] is 0.172 ± 0.017; in assay [2], 0.0065 ± 0.0027.

In the case of GGAGUGGAUACUAGACAACCUACUACCUCA, the “pre-steady-state target cleavage rate” value in assay [1] stood at 0.193 ± 0.011; in assay [2], 0.226 ± 0.081.

For the sequence GGAGUGGAUAGUAUACAAGCUACUACCUCA, the “pre-steady-state target cleavage rate” value in assay [1] worked out at 0.0697 ± 0.01; in assay [2] it was 0.00224 ± 0.0021.

Take GGAGACGAUACUUUACAACCUAGUACCUCA: the “pre-steady-state target cleavage rate” value in assay [1] was 0.0601 ± 0.017; in assay [2], 0.00252 ± 0.0017.

For GGAGACCAUACUUAACAACCUACUACCUCA, the “pre-steady-state target cleavage rate” value in assay [1] was 0.134 ± 0.018; in assay [2], 0.00395 ± 0.0032.

Turning to GGAGACGAUACUGUACAACCUACUACCUCA, the “pre-steady-state target cleavage rate” value in assay [1] came to 0.169 ± 0.018; in assay [2], 0.0777 ± 0.025.

On to GGAGACCUAACUCUACAACCUACUACCUCA, for which the entries for the “pre-steady-state target cleavage rate” value in assay [1] and in assay [2] were 0.114 ± 0.031 and 0.0071 ± 0.0032, respectively.
